From PubChem BioAssay AID463173 (ICCB-Longwood Screening Facility, Harvard Medical School, 2010) come the findings set out here.

Molecules are shown by their SMILES. In all, about 52,000 compounds went through this assay and about 4,300 (8.3%) were called active. Rule as the data show it: active = survival mostly below about 52% (no sharp cut-off); inactive = mostly above about 56%. This excerpt belongs to a sample that is enriched for actives.

For the test, the system named is DeltatarO mutant. The test is described as follows: growth inhibition of S. aureus wild type versus tarO mutant, primary screen, teichoic acid synthesis inhibitors, RN4220, OD600 (AID 463173). To be noted: OD600, 18 h, active compounds read low, screened at 18.75 µg/mL (by protocol).
In the case of `CCCN(CCC)C(=O)Cn1nnc2sc(-c3ccccc3)cc2c1=O`, the survival is 70% (inactive).
With `COc1cc(NC(=O)CN2C(=O)c3ccccc3Sc3ccc(C(=O)N4CCCC4)cc32)cc(OC)c1` the figure was 72% (inactive); with `Cc1ccc2nc(NCc3ccc(F)cc3)c3nncn3c2c1`, 121% (inactive); with `Cc1ccc(SCC(=O)Nc2cccc(-c3nc4cc(Cl)ccc4o3)c2C)cc1`, 60% (inactive).
For the compound `CCOC(=O)C1CCCN(C(=O)Cn2ncc3c([nH]c4ccc(C)cc43)c2=O)C1` (configuration not stated), the survival is 81% (inactive).
Consider `CN1C(=O)C(Cc2ccccc2)NC1=S` (configuration not stated), for which the survival was 77% (inactive).
With `COc1ccc(-c2cc(C(F)(F)F)nc(SCCC(=O)Nc3ccc(OC)c(OC)c3)n2)cc1` the figure was 40% (active); with `O=C(O)CCn1nnc(-c2cccs2)n1`, 103% (inactive).
Regarding `Cc1cc(C)c(NC(=O)Cn2c(=O)n(-c3cccc(C(F)(F)F)c3)c(=O)c3c(C)c(C)sc32)c(C)c1`, the survival is 92% (inactive).
With `Cc1nnc(SCc2ccccc2Cl)c2cc3occc3n12` the figure was 74% (inactive); with `CCc1nnc2c(N3CCN(c4cccc(C(F)(F)F)c4)CC3)nc3ccccc3n12`, 108% (inactive).
Take `Cc1ccc(Nc2nc3nonc3n3cnnc23)cc1Cl`: the survival was 70% (inactive).
Regarding `CC1(N2CCOCC2)CC(=O)N(c2ccccc2)O1` (configuration not stated), the survival is 62% (active).
The result for `Cc1ccc(NC(=O)c2cc3c(=O)[nH]c4ccccc4c3n2C)cc1F` reads 83% (inactive).
As to `CC(=O)Nc1nonc1-c1nnc(SCc2ccccc2Cl)n1C`, the survival was 42% (active).
`COc1ccc(Br)c2c1-c1nc(NC(=O)c3ccccc3F)sc1C2`: the survival was 69% (inactive).
Take `Cc1ccc(Cn2ccc(NC(=O)c3cc(-c4ccc(Cl)c(Cl)c4)on3)n2)cc1`: the survival was 45% (active).
With `CCS(=O)(=O)N1CCc2cc(C(=O)Nc3cc(OC)c(Cl)cc3OC)ccc21` the figure was 43% (active); with `Cc1ccc(C(=O)c2oc3ccccc3c2NC(=O)COc2ccccc2Cl)cc1`, 123% (inactive); with `Cc1ccc(C(=O)c2oc3ccccc3c2NC(=O)Cc2ccccc2)cc1`, 50% (inactive).
With `O=C1CC(CSc2nnnn2-c2ccccc2)=NN1` the figure was 101% (inactive); with `Cc1ccc(Cl)cc1-n1ncc2c(NCCc3ccccc3)ncnc21`, 60% (inactive).
With `CCOC(=O)c1cc(-c2ccccc2)n(CCC(=O)NCCc2cccc(C)c2)c1C`, the survival was 58% (inactive).
With `Cc1cccc(NC(=O)CSc2cn(CC(=O)N3CCOCC3)c3ccccc23)c1C` the figure was 64% (inactive); with `O=C(COc1ccc(Cl)cc1)Nc1ccc(O)c(-c2nc3ccccc3s2)c1`, 94% (inactive).
The result for `CCc1c(C)sc2c1CCN(C(=O)Nc1cc(Cl)c(OC)cc1OC)C2c1ccccc1` (configuration not stated) reads 63% (inactive); that for `CCOc1ccc(OCC(=O)Nc2c(C(=O)Nc3ccc(C)cc3)oc3ccccc23)cc1`, 73% (inactive).
With `O=C(COCc1cc(-c2ccco2)on1)Nc1cccc(Cl)c1Cl` the figure was 32% (active).
As to `Cc1ccc(CNC(=O)CCC(=O)N2CCSc3ccccc32)cc1`, the survival is 113% (inactive).
The result for `COc1ccc(NC(=O)c2sc3nc4c(cc3c2N)CN(Cc2ccccc2)CC4)cc1` reads 96% (inactive); that for `Cc1ccccc1C(=O)n1nc(-c2ccco2)nc1NCc1ccc(Cl)cc1`, 80% (inactive).
The result for `Cc1ccc(C)c(Cn2c(=O)n(C(C)C)c(=O)c3oc4ccccc4c32)c1` reads 51% (active).
As for `COc1cccc(N2CC(NC(=O)CCCc3ccccc3)CC2=O)c1` (configuration not stated), the survival is 69% (inactive).
In the case of `CCCNC(=O)N1CCc2cc(OC)c(OC)cc2C1c1cc2cc3c(cc2[nH]c1=O)OCO3` (configuration not stated), the survival was 91% (inactive).
The result for `CCCCOc1ccc(-c2cc3c(=O)n(CC(=O)Nc4ccc(Cl)cc4Cl)ccn3n2)cc1` reads 133% (inactive).
For `COc1cccc(OCc2nc3ccccc3n2CCOc2cccc(C)c2)c1`, the survival is 44% (active).
With `COC(=O)C1CCN(C(c2ccccc2)c2sc3nc(-c4ccco4)nn3c2O)CC1` (configuration not stated) the figure was 57% (inactive); with `CCOC(=O)c1ccc(NC(=O)C2CC(=O)N3CCCN=C3S2)cc1` (configuration not stated), 94% (inactive).
The result for `CCCCOC(=O)c1ccc(NC(=O)c2sc3nc(C)cc(C)c3c2N)cc1` reads 65% (inactive); that for `CCc1ccc(NC(=O)Cn2nc(SC)c(S(=O)(=O)c3ccc(OC)cc3)c2N)cc1`, 118% (inactive).
With `Cc1cccc(-n2ncc3c(N4CCCC(C)C4)ncnc32)c1` (configuration not stated) the figure was 84% (inactive).
On to `O=C(CSc1c2c(nc3cc(Cl)ccc13)CCCC2)N1CCN(c2ccccc2)CC1`, for which the survival was 33% (active).
The result for `CCCn1c(=O)c2sccc2n2c(CCCC(=O)Nc3ccc(C)c(F)c3)nnc12` reads 88% (inactive); that for `Cc1ccccc1NS(=O)(=O)c1nnc(NC(=O)c2ccccc2C)s1`, 76% (inactive); that for `O=C(COc1ccc(Cl)cc1Cl)Nc1cccc2cccnc12`, 79% (inactive).
As to `COc1cc2c(cc1NC(=O)COc1ccc(Cl)cc1)oc1ccccc12`, the survival is 46% (active).
The result for `O=C(NCCS(=O)(=O)N1CCN(c2ccc(F)cc2)CC1)c1cc(=O)c2ccccc2o1` reads 94% (inactive).
With `Cc1cccc(N2CCN(C(=O)CN3C(=O)COc4ccc(S(=O)(=O)N5CCC(C)CC5)cc43)CC2C)c1` (configuration not stated) the figure was 67% (inactive).
For the compound `Cc1ccc(OCC(=O)NCC(=O)OCc2cc(=O)n3nc(C(C)C)sc3n2)cc1`, the survival was 97% (inactive).
Consider `O=C(Nc1ccc(F)cc1Cl)c1cnc(N2CCOCC2)c2ccccc12`, for which the survival is 104% (inactive).
With `CCOC(=O)c1cnc2ccc(C)cc2c1Nc1ccc(OCc2ccccc2Cl)cc1` the figure was 2% (active); with `CN(c1ccc(F)cc1)S(=O)(=O)N1CCCC(C(=O)NCc2ccccc2Cl)C1` (configuration not stated), 81% (inactive).
Consider `CC1Cc2ccccc2N1S(=O)(=O)c1nnc(NC(=O)c2ccccc2Br)s1` (configuration not stated), for which the survival is 23% (active).
The result for `CCOC(=O)c1cccc(Nc2ccc3cc(S(=O)(=O)N4CCCCC4)ccc3n2)c1` reads -1% (active).
With `Cc1cccc(N2CCN(C(=O)c3cc4c(=O)n(C)c5ccccc5c4s3)CC2)c1C`, the survival was 47% (active).
Consider `COc1ccc(N2CC(NC(=O)c3cccs3)CC2=O)cc1` (configuration not stated), for which the survival is 89% (inactive).
With `COc1cc(C(CC(=O)Nc2ccc(Br)cn2)N2Cc3ccccc3C2=O)cc(OC)c1OC` (configuration not stated) the figure was 78% (inactive); with `COc1ccc(C(=O)Nc2ccc(-c3nc4ncccc4o3)cc2C)cc1Br`, 37% (active).
As to `COc1ccc(C)cc1NS(=O)(=O)c1c(C(=O)N2CCC(C)CC2)c(C)n(C)c1C`, the survival is 89% (inactive).
`O=C(NC1CC(=O)N(c2ccccc2)C1)c1ccc(S(=O)(=O)N2CCCC2)cc1` (configuration not stated): the survival was 128% (inactive).
With `Cc1cccc(NC(=O)N2CC=C(c3c[nH]c4ccccc34)CC2)c1C` the figure was 73% (inactive); with `COc1cc(NC(=O)CCn2cnc3ccccc3c2=O)cc(OC)c1`, 122% (inactive).
Regarding `CCOC(=O)N1N=C(C)CC1(O)c1ccccc1` (configuration not stated), the survival was 90% (inactive).
In the case of `Clc1ccccc1CSc1nnc(C2CCNCC2)o1`, the survival is 89% (inactive).
For `CN(C)c1ccc(NC(=O)Cn2nnc3sc4c(c3c2=O)CCC(C(C)(C)C)C4)cc1` (configuration not stated), the survival is 79% (inactive).
In the case of `CCOC(=O)c1cnc2ccc(OC)cc2c1NCCc1ccc(OC)c(OC)c1`, the survival was 65% (inactive).
For the compound `CCOc1ccc(/C=C(\C#N)c2nc(-c3cc4ccccc4oc3=O)cs2)c(OCC)c1`, the survival was 81% (inactive).
The result for `Cc1ccc(-c2noc(CNC(=O)COc3cc(C)c(Br)c(C)c3)n2)cc1` reads 80% (inactive); that for `COc1ccc(-c2cc(C(F)(F)F)nc(SCC(=O)N(C)Cc3ccccc3)n2)cc1`, 44% (inactive); that for `C=CCN=C1SC(C)C(=O)N1S(=O)(=O)c1ccccc1` (configuration not stated), 57% (inactive).
The result for `Cc1cccc(CCNC(=O)c2cc3c(s2)-c2c(C)cccc2OC3)c1` reads 83% (inactive); that for `Cc1ccc(-n2ncc3c(N(CC(C)C)CC(C)C)ncnc32)c(C)c1`, 78% (inactive); that for `CC(=O)NC1(c2ccccc2)CCN(Cc2nnnn2C(C)(C)C)CC1`, 91% (inactive).
With `COc1ccc(-c2cc(C(F)(F)F)n3nc(C(=O)Nc4cc(C)ccc4C)cc3n2)cc1` the figure was 70% (inactive); with `CC(C)c1ccc(S(=O)(=O)Nc2ccc(O)c(Sc3nc4ccccc4s3)c2)cc1`, 1% (active).
For `COc1cccc(C(=O)NCCc2csc(-c3cccc(F)c3)n2)c1OC`, the survival was 75% (inactive).
For the compound `O=C(CSc1nc(-c2ccccc2F)nc2cc(=O)[nH]n12)Nc1cccc(C(F)(F)F)c1`, the survival was 69% (inactive).
Take `Oc1c(C(c2ccccc2)N2CCCC2)sc2nc(-c3ccco3)nn12` (configuration not stated): the survival is 0% (active).
With `CCOc1ccccc1CNC(=O)C1CCN(C2=NS(=O)(=O)C(c3ccc(C)c(C)c3)=C2C)CC1` the figure was 84% (inactive); with `Cc1ccc(Nc2c(-c3ccc(O)cc3)nc3cccc(C)n23)cc1`, 84% (inactive); with `N=C(N)N1CCN(CC(O)COc2ccccc2)CC1` (configuration not stated), 84% (inactive).
Turning to `Cc1ccc(CNC(=O)CSc2ccc(-c3sc(-c4ccccc4)nc3C)nn2)cc1`, the survival is 93% (inactive).
On to `N#CC(=C1CCN(Cc2ccccc2)CC1)c1ccccc1`, for which the survival was 85% (inactive).
The result for `O=C(Nc1ccc2oc(-c3ccccc3F)nc2c1)c1ccccc1Cl` reads 49% (active).
The result for `CCCn1cnc2cc(NCc3ccc(OC)cc3OC)ccc21` reads 64% (inactive); that for `COCCN1Cc2cccc(C(=O)Nc3ccc(Cl)cc3Cl)c2C1=O`, 59% (inactive); that for `Cc1ccc(NC(=O)CSc2ncc(-c3ccccc3)[nH]2)cc1`, 51% (inactive).
